Values without a mark were called inactive. Records with an inconclusive call do not appear. A call without a number means that no potency is given here. Calls of active or inactive are those of the source. Unless noted, calls come from the whole dose curve; as a rule, active = well fitted curve in the direction sought with a large enough effect; inconclusive = small, poorly fitted or top-dose-only effect, or another doubt; inactive = no such curve, though single readings can be large; an effect the other way counts as inactive or inconclusive.
Key:
[1] = system: Zika virus NS2B-NS3 protease (linked construct); assay: Confirmatory screen NINDS AMC qHTS for Zika virus inhibitors (AID 1347152);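 note: AMC fluorescence gain from cleaved Bz-Nle-KRR-AMC substrate over 15 min; top concentration of the series differs between compounds; nearly all actives have a fitted effect of over 70% in size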
Method in brief: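 In this dose-response qHTS, AMC release from 10 microM Bz-Nle-KRR-AMC by 1 nM linked protease is measured over 15 minutes (about 20% conversion) at pH 8.0. Percent inhibition is fitted to a 4-parameter Hill curve.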

[2] = system: Zika virus NS2B-NS3 protease (unlinked complex); assay: Confirmatory screen GU AMC qHTS for Zika virus inhibitors (AID 1347153); note: nearly all actives have a fitted effect of over 70% in size;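 for potency: enzyme at 25 nM with substrate at 10 µM below its Km of 18.3 µM; potency is the fitted concentration of half-maximal effect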
Method in brief: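 Noncovalent NS2B hydrophilic domain/NS3 protease complex (25 nM) in 10 mM Tris-HCl pH 8.0, 0.01% Tween 20 was preincubated 15 min at room temperature with compounds. Then 10 µM AMC substrate (Km 18.3 µM) was added; fluorescence was read over 15 min and fitted to a 4-parameter Hill equation.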

[3] = Tertiary RLuc qRT-PCR qHTS assay for Zika virus inhibitors (AID 1347169); note: nearly all actives have a fitted effect of over 55% in size; note: potency is the fitted concentration of half-maximal effect; for activity change, negative = inhibition: top concentration of the series differs between compounds
Method in brief: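 Orthogonal cell-based infection assay using recombinant ZIKV-RLuc (Cambodian) in Vero cells; compound added prior to virus at MOI 1-2. Incubation lasts 48-72 hrs at 37 degrees C before live-cell Renilla substrate is added and luminescence measured.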

[4] = system: Zika virus NS2B-NS3 protease; assay: Primary screen GU AMC qHTS for Zika virus inhibitors (AID 1347154); note: nearly all actives have a fitted effect of over 70% in size; note: potency is the fitted concentration of half-maximal effect
Method in brief: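 Unlinked Zika NS2B hydrophilic domain/NS3 protease domain noncovalent complex (25 nM final) in 10 mM Tris-HCl pH 8.0, 0.01% Tween 20, with AMC peptide substrate. Fluorescence (ex 340, em 450 nm) change over 15 min, room temperature; percent inhibition fitted to 4-parameter Hill equation.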

[5] = Confirmatory screen NINDS Rhodamine qHTS for Zika virus inhibitors (AID 1347161); note: nearly all actives have a fitted effect of over 60% in size; note: potency is the fitted concentration of half-maximal effect;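 for activity change, negative = inhibition: purified Zika NS2B-NS3 protease with linked NS2B cofactor domain and Rhodamine110 peptide substrate; series mostly up to about 110 µM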
Method in brief: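 Enzyme (25 nM, linked NS2B-NS3) was preincubated 15 min with compound in 10 mM Tris-HCl pH 8.0, 0.01% Tween 20. Rhodamine110 substrate (1.5 microM) was then added and fluorescence read at start and after 15 min.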

[6] = Vero cells viability qHTS for Zika virus inhibitors (AID 1347167)
Method in brief: (§1)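 Counter-screen for cytotoxicity of hits from NS2B-NS3 protease qHTS. Overnight-attached cells (2.5 x 10^5 cells/mL, DMEM/4% FBS) were dosed in titration, incubated 24 to 48 hours, then assayed by CellTiter Glo.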

[7] = HepG2 cells viability qHTS for Zika virus inhibitors (AID 1347168); note: potency is the fitted concentration of half-maximal effect
Method in brief: as §1

[8] = Primary qHTS for small molecule stabilizers of the endoplasmic reticulum resident proteome: Secreted ER Calcium Modulated Protein (SERCaMP) assay (AID 1508630)
Method in brief: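 GLuc-SERCaMP-expressing SH-SY5Y cells, pretreated 16 h with compound, are challenged with thapsigargin to empty ER calcium stores; after 4 h, coelenterazine is added directly to the medium and luminescence is imaged.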

[9] = target: Glutathione peroxidase 1 (Homo sapiens) (UniProt P07203); assay: Primary qHTS Assay for Inhibitors of Recombinant Selenoprotein Glutathione Peroxidase 1 (GPX1) (AID 1845191); note: nearly all actives have a fitted effect of over 65% in size
Method in brief: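 Recombinant GPX1 (10 nM final) was preincubated with compound for 30 min at room temperature, then reacted with 1 mM GSH, 0.5 mM CHP, 0.5 mM NADPH and 100 nM glutathione reductase; NADPH fluorescence (340/450 nm) was read at 0 and 15 min.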

[10] = system: Zika virus NS2B-NS3 protease (unlinked); assay: Optimization of GU AMC qHTS for Zika virus inhibitors: Unlinked NS2B-NS3 protease assay (AID 1347151); note: series mostly up to about 52 µM; nearly all actives have a fitted effect of over 80% in size
Method in brief: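 Percent inhibition is derived from the 15-min change in AMC fluorescence, normalized against no-inhibitor and no-enzyme controls, then fitted to a 4-parameter Hill curve. Aprotinin was the intraplate control.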

[11] = target: Phospholipid hydroperoxide glutathione peroxidase GPX4 (Homo sapiens) (UniProt P36969); assay: Primary qHTS Assay for Inhibitors of Recombinant Selenoprotein Glutathione Peroxidase 4 (GPX4) (AID 1845192); settings: outcome: dose series up to 50 µM unless noted; note: series mostly up to about 50 µM; nearly all actives have a fitted effect of over 65% in size
Method in brief: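 GR-coupled readout: 100 nM GR, 1 mM GSH, 0.5 mM NADPH; NADPH fluorescence (ex 340/em 450 nm) read at t=0 and after 15 min RT. GPX4 200 nM, preincubated 30 min with compound; substrate 0.5 mM CHP.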

[12] = target: Cytochrome P450 1A2 (Homo sapiens) (UniProt P05177); assay: p450-cyp1a2 (AID 410; calls by dose curve; note: potency is the fitted concentration of half-maximal effect)
Method in brief: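 Human CYP1A2 (20nM) demethylated Luciferin-ME at its Km (100uM) in 100mM KPO4. After 10 min compound preincubation, NADPH regeneration ran the reaction 60 min at room temperature. Luciferin was read by luminescence, normalized to 57 uM furafylline.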

[13] = target: Glucocorticoid receptor (Homo sapiens) (UniProt P04150); assay: GR-GFP Redistribution (AID 450;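 active = compounds whose dose series gives a full or clear partial fitted curve of increased nuclear translocation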; note: potency is the fitted concentration of half-maximal effect); settings: U2OS GR-GFP nuclear translocation, laser cytometry, 2 h
[14] = target: Glucocorticoid receptor (Homo sapiens) (UniProt P04150); assay: GR-EFC Redistribution (AID 451; calls by dose curve; note: potency is the fitted concentration of half-maximal effect); settings: CHO-K1 GR-EFC translocation, beta-gal luminescence, 2 h
Method in brief: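 CHO-K1 cells stably expressing nuclear-localized β-gal enzyme acceptor and GR fused C-terminally to the enzyme donor fragment; ligand-driven nuclear translocation restores β-gal by complementation. Compounds titrated up to 46 uM final, 2 h at 37 °C; luminescence read.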

[15] = target: Cytochrome P450 3A4 (Homo sapiens) (UniProt P08684); assay: qHTS Assay for Activators of Cytochrome P450 3A4 (AID 885); note: nearly all actives have a fitted effect of over 65% in size
Method in brief: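 20nM CYP3A4 + 25uM Luciferin-PPXE (=KM), 200mM KPO4; cpd 10 min RT; NADPH regen, 60 min RT; stop w/ detection buffer, 20 min; luminescence. Normalized to 57 uM ketoconazole.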

Glutathione peroxidase 1 (Homo sapiens), sequence (P07203 whole entry, looked up): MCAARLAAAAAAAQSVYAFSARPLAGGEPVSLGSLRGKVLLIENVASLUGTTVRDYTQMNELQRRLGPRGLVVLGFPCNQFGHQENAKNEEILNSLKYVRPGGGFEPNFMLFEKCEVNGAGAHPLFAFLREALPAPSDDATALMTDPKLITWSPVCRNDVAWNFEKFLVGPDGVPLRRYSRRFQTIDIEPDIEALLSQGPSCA
Glucocorticoid receptor (Homo sapiens), sequence (P04150 whole entry, looked up, the tested form may be a part): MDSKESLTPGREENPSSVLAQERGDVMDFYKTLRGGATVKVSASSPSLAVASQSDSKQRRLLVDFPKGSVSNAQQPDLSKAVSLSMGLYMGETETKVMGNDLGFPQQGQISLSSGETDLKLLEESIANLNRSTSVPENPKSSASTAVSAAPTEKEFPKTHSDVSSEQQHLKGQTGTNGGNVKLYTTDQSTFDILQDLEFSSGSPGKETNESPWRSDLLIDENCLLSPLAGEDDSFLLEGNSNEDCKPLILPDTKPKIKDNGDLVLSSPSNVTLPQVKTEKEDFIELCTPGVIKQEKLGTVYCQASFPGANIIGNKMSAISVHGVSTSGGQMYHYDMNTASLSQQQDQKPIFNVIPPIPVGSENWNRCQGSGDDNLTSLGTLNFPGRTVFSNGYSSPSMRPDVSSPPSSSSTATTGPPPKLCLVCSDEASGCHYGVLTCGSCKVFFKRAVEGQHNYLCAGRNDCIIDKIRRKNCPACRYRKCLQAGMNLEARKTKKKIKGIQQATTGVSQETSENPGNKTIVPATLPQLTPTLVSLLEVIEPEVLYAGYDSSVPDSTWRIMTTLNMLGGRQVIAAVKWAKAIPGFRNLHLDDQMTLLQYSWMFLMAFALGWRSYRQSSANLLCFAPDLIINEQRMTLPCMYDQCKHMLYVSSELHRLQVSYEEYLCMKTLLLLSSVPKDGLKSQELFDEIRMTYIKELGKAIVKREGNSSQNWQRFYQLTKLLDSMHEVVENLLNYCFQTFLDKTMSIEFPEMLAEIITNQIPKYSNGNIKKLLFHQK
Cytochrome P450 3A4 (Homo sapiens), sequence (P08684 whole entry, looked up): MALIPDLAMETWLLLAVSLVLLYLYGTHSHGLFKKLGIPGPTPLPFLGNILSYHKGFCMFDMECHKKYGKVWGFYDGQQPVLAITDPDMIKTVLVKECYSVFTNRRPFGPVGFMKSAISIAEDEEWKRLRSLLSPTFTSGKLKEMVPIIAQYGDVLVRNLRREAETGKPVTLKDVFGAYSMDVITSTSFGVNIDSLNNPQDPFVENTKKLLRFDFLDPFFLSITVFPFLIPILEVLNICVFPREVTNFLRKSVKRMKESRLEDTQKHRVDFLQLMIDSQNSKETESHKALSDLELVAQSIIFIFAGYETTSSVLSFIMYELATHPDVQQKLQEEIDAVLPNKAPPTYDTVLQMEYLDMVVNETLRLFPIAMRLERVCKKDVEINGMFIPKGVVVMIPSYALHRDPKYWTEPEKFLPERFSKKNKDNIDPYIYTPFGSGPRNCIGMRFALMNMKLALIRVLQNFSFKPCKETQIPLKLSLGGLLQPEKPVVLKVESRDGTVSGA
Cytochrome P450 1A2 (Homo sapiens), sequence (P05177 whole entry, looked up): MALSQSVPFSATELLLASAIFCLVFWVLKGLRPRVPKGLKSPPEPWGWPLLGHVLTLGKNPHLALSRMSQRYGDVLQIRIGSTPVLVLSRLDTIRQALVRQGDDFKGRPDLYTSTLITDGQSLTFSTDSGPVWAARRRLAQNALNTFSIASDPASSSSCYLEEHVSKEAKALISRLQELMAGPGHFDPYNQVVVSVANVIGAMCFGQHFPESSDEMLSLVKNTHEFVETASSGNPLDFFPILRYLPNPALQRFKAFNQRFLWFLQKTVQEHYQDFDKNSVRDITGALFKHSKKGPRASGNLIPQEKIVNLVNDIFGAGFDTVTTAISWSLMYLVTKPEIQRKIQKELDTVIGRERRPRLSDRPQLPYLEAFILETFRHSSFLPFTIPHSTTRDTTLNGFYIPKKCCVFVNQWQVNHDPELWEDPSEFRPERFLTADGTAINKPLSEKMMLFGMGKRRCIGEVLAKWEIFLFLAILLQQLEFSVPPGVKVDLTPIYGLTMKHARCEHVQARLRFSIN
Phospholipid hydroperoxide glutathione peroxidase GPX4 (Homo sapiens), sequence (P36969 whole entry, looked up): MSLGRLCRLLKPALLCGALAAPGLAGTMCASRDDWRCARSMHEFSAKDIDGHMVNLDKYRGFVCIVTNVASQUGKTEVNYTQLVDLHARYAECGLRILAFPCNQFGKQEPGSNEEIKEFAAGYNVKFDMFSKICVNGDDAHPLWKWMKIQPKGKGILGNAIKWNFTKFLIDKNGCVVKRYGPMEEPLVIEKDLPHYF

With `O=S(=O)(N[C@H]1CO[C@H]2[C@@H]1OC[C@@H]2n1nnnc1-c1ccc2c(c1)OCO2)c1ccc2ccccc2c1` the Potency [1] was “inactive”, the Potency [2] was “inactive” and the Potency [3] was “inactive”.
With `COc1ccccc1N1CCN(CC2CN3C(=O)N(C)c4ccccc4C3=N2)CC1` (stereo not given) the Potency [4] was “inactive”.
With `CN(C)[C@@H]1C(=O)C(C(=O)NCN2CCCC2)=C(O)[C@@]2(O)C(=O)C3=C(O)c4c(O)cccc4[C@@](C)(O)[C@H]3C[C@@H]12` the Potency [2] was 9.61 µM (active), the Potency [5] was 1.97 µM (active) and the Potency [6] was “inactive”. For the same molecule, the Potency [7] was “inactive” and the Potency [8] was “inactive”.
`CCCCCCCCCCCCCCCCOCC(COP(=O)([O-])OCC[N+](C)(C)C)OC` (stereo not given) gave an activity change, negative = inhibition [4] of 5.04% [at 6.83 µM].
In the case of `CO[C@H]1C[C@@H](O[C@@H]2/C(C)=C/C[C@@H]3C[C@@H](C[C@]4(CC[C@H](C)[C@@H](C5CCCCC5)O4)O3)OC(=O)[C@@H]3C=C(C)/C(=N/O)[C@H]4OC/C(=C\C=C\[C@@H]2C)[C@]43O)O[C@@H](C)[C@H]1O`, the Potency [2] was “inactive”, the Potency [5] was 22 µM (active) and the Potency [8] was “inactive”. The Potency [9] was “inactive”.
In the case of `C[S+](CC[C@H](N)C(=O)O)C[C@H]1O[C@@H](n2cnc3c(N)ncnc32)[C@H](O)[C@H]1O` (stereo not given in full), the Potency [10] was “inactive”, the Potency [6] was “inactive” and the Potency [7] was “inactive”. The Potency [3] was “inactive”, the Potency [9] was “inactive” and the Potency [11] was “inactive”.
For `COc1ccccc1-c1ccnc(N[C@H]2CO[C@H]3[C@@H]2OC[C@@H]3NS(=O)(=O)c2ccc3ccccc3c2)n1`, the Potency [1] was “inactive”, the Potency [2] was “inactive” and the Potency [3] was 16.5 µM (active).
With `Cc1c(-c2ccc(O)cc2)nn(-c2ccc(O)cc2)c1-c1ccc(OCCN2CCCCC2)cc1` the Potency [12] was 12.6 µM (active), the Potency [13] was > 46 µM and the Potency [14] was > 46 µM. The Potency [15] was “inactive”, the Potency [2] was “inactive” and the Potency [5] was “inactive”. The Potency [6] was “inactive” and the Potency [7] was 29.4 µM (active).
In the case of `C=NC(C(=O)N[C@H]1C(=O)N2C1SC(C)(C)C2C(=O)O)c1ccccc1` (stereo not given in full), the Potency [2] was “inactive”, the Potency [4] was 26.7 µM (active) and the Potency [6] was “inactive”. For the same molecule, the Potency [7] was “inactive”, the Potency [3] was “inactive” and the Potency [8] was “inactive”.
In the case of `CCCCC/C=C\C[C@@H](O)/C=C/C=C/C=C\[C@@H](O)CCCC(=O)O`, the activity change, negative = inhibition [4] was 25.7% [at 0.59 µM].
In the case of `O=C1NN(C(=O)Nc2ccc(Br)cc2)C(c2ccccc2)C1c1ccccc1` (stereo not given), the Potency [4] was “inactive”.
With `O=c1ccn([C@@H]2O[C@H](COP(=O)(O)O)[C@@H](O)[C@H]2O)c(=O)[nH]1` the Potency [4] was “inactive”.

Source: PubChem BioAssay (NCATS)
